Rows were chosen to be rich in hits. Some 1.9% of all compounds tested hit in one or more screens of this group.
Abeta rescue = A-beta toxicity reversal in yeast; yeast expressing A-beta42, growth rescue, OD600, 48 h; response scale: 0% DMSO, 100% iron-clioquinol control; Potency, µM (doses to about 46.1 µM), usual class: activators; hit rate 0.063% among 410,000; AID 1347071; also: potency is read from the fitted curve at half-maximal effect; nearly all actives have a fitted effect of over 55% in size
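Yeast A-beta toxicity model in growth medium with pinned compounds, 48 h at 30 C; growth read as absorbance at 600 nm. Normalized to FeCl3/clioquinol equimolar mix (positive) and DMSO (negative).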
PTHR1 agonist = agonists of human PTHR1 parathyroid hormone receptor | Potency, µM (top dose mostly 115 µM), without a hit: at the top dose activation, usual class: activators | HEK293 GP2 PTHR1 cells, GloSensor cAMP luminescence, 1 h | hit rate 0.075% among 410,000 | Q03431 | AID 743266; also: potency is read from the fitted curve at half-maximal effect; nearly all actives have a fitted effect of over 55% in size
Target sequence (Q03431 whole entry, looked up): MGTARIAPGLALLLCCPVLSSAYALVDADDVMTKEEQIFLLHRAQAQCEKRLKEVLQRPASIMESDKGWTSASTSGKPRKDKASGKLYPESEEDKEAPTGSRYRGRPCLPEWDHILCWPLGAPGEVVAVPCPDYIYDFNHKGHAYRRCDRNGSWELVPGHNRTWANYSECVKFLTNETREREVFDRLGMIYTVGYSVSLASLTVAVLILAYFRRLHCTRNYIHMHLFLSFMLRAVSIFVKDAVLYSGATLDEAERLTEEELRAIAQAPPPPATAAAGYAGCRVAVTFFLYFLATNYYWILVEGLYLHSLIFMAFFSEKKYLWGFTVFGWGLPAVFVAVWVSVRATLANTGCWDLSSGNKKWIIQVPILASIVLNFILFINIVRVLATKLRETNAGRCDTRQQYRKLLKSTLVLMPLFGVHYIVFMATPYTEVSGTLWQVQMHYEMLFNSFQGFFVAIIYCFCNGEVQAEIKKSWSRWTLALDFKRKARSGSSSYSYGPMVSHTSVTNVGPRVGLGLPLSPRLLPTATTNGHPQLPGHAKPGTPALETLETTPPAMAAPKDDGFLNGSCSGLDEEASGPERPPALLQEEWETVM
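HEK-293-derived GP2 cells expressing PTHR1 and a GloSensor cAMP reporter, 3,000/well, plated overnight, given luciferin plus IBMX (each 0.5 mM as added) for 1 h at 37 °C, then compound for 1 h at 37 °C. Luminescence was read after 15 min at room temperature.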
TDP43 rescue = inhibitors of TDP-43 toxicity in yeast; hit rate 1.8% among 410,000; AID 652104; TDP-43 expressing yeast growth rescue, BacTiter-Glo, 24 h; Potency, µM (series often up to 46.1 µM), inactives show at the top dose growth rescue (activation), actives largely listed as activators; also: potency is read from the fitted curve at half-maximal effect; % of control where 0% means no effect; nearly all actives have a fitted effect of over 50% in size
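Galactose-induced TDP-43 yeast, OD600=0.02, compound pinned; 24 hr, 30 deg C; BacTiter-Glo luminescence for growth. Inhibitors of TDP-43 toxicity read as activators.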
FUS suppressor = FUS proteinopathy suppression in yeast. AID 1347120. hit rate 0.24% among 390,000. Potency, µM (top dose mostly 76.6 µM), usual class: activators. S. cerevisiae FUS-expressing, growth rescue, OD600, 24 h;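 also: potency is read from the fitted curve at half-maximal effect; plate controls were DMSO vehicle for no effect and reference control for full effect; nearly all actives have a fitted effect of over 55% in size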
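FUS-expressing yeast, raffinose-pregrown, induced in 2% galactose minimal medium at OD 0.005; compounds in a dilution series, 24hr at 30C. Growth restoration read as absorbance at 600 nm. CP55940 positive control, DMSO negative.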
aSyn yeast inh = rescues yeast growth from alpha-synuclein toxicity; Yeast expressing alpha-synuclein, growth rescue, BacTiter-Glo, 24 h; hit rate 0.14% among 370,000; Potency, µM (titrated, usually from 46.1 µM), for inactives: at the highest dose growth rescue (activation), most hits filed as activators; also: potency is read from the fitted curve at half-maximal effect; % of control where 0% means no effect; nearly all actives have a fitted effect of over 65% in size
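Screening used galactose-induced yeast with toxic alpha-synuclein levels, exposed to compound for 24 hr at 30 deg C. Cell growth, read with BacTiter-Glo luminescence, gave the measured signal.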
LDHA block = inhibitors of human lactate dehydrogenase A; P00338; purified LDHA, NADH/diaphorase-resazurin fluorescence; stronger effect = lower value; activity change, % (values are at about 110 or 230 µM); hit rate 0.15% among 480,000; AID 1347041; in the data active = activity change below about -30%; inconclusive = mostly about -25% to -30%;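 also: plate controls were DMSO wells for no effect and wells without enzyme for full effect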
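Resorufin fluorescence (ex540/em590), read at 0 and 20 min after diaphorase/resazurin addition, reports the NADH left after a 5 min room-temperature reaction of 2 nM human LDH5 with 0.06 mM NADH and 0.2 mM pyruvate.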
Active calls of the source: *; i = inactive; ? = inconclusive; nt = not tested or not shown; [ ] = remark or other dose. Unless noted, calls follow the shape of the dose curve; as a rule, active = well fitted curve in the direction sought with a large enough effect; inconclusive = small, poorly fitted or top-dose-only effect, or another doubt; inactive = no such curve, though single readings can be large; an effect the other way counts as inactive or inconclusive.

SMILES	Abeta rescue	PTHR1 agonist	TDP43 rescue	FUS suppressor	aSyn yeast inh	LDHA block
CCOCCCNC(=S)NCc1cccc(COCc2ccccc2)c1	nt	nt	nt	nt	nt	3
COC(=O)/C(=C1/Oc2ccc(C(C)(C)C)cc2S1)C(F)(F)F	i	-9%	13%	i	6%	-6
COc1cc(C2c3c(-c4cc(C)cc(C)c4O)n[nH]c3C(=O)N2CCCO)cc(OC)c1OC (stereo not given)	i	-24%	1%	i	-2%	1
COc1cc(Cl)ccc1OCc1cc(C(=O)NCC(C)(C)N2CCOCC2)no1	i	-6%	8%	i	-1%	-3
COC(=O)c1cccc(NC(=S)Nc2cccc(Cl)c2Cl)c1	i	-6%	18µM*	i	4%	-6
CN1C[C@@H]2[C@@H]3C(=O)N(Cc4ccccc4)C(=O)[C@@H]3[C@](Cc3ccccc3)(C1=O)N2C(=O)c1ccc(Cl)c(Cl)c1	i	-13%	-3%	14µM*	2%	3
Cc1ccc2c(c1)-c1c(cnn1CC(=O)N1CCN(c3cc(C)ccc3C)CC1)CO2	i	i	35µM*	i	nt	-1
Cc1ccc(C(=O)Nc2nc3ccc(S(=O)(=O)N(C)C)cc3s2)cc1C	nt	nt	nt	nt	nt	-12
CCC(CC)c1nnc(NC(=O)CCc2c(C)nc(C)[nH]c2=O)s1	nt	nt	nt	nt	nt	0
N#Cc1ccc(N)c(C(F)(F)F)c1	nt	nt	nt	nt	nt	4
C/C=C/C=C/C(=O)NCc1ccc(CN2CCCC2)cc1	nt	nt	nt	nt	nt	7
Cc1cccc(Nc2nc(-c3ccncc3)cs2)c1	i	-17%	?	i	11%	-2
Cc1cc(C)n(-c2nc3ccccc3c(=O)n2OCc2ccc(Cl)cc2)n1	i	-16%	11µM*	i	-3%	0
O=C(O)c1cccnc1C(=O)N1CCc2c([nH]c3ccccc23)C1C(F)(F)F (stereo not given)	i	i	-7%	i	-1%	-7
CC1CCC(C(O)(C(=O)O)C2CCCCC2)CC1C (stereo not given)	i	-18%	18µM*	nt	14%	-2
Cc1ccc(C(=O)Nc2ccccc2Sc2ccccc2)cc1	i	i	5%	i	12%	-10
CC(C)(CC(=O)O)Cc1nc(-c2ccc(Cl)cc2)no1	i	i	32µM*	i	-3%	-12
CCCC(=O)Nc1ccccc1NC(=O)c1ccc(C)cc1	nt	nt	nt	nt	nt	6
CN(C1CCCCC1)S(=O)(=O)N1CCN(C(=O)Cc2ccc(Cl)cc2Cl)CC1	nt	nt	nt	nt	nt	9
CCCOc1ccc2c3c(c(=O)oc2c1OCCC)CCCC3	i	-25%	19%	i	-15%	5
O=C(Cc1ccc([N+](=O)[O-])cc1)c1ccc(O)cc1O	i	-86%	16µM*	i	-9%	-3
COc1ccccc1OCCCn1cc(C#N)c2ccccc21	i	-10%	35µM*	i	1%	-3
CCCN1C(=O)/C(=C/c2ccc(N3CCOCC3)cc2)NC1=S	i	-37%	-2%	i	-13%	-1
CCOC(=O)C1C(=O)C=C(c2cccc(NS(C)(=O)=O)c2)CC1c1ccco1 (stereo not given)	i	-15%	4%	i	-4%	1
COc1ccc(OCC(=O)NCc2ccc3c(c2)CCN3C(=O)c2ccccc2)cc1	i	-13%	25µM*	i	nt	-2
SMILES	Abeta rescue	PTHR1 agonist	TDP43 rescue	FUS suppressor	aSyn yeast inh	LDHA block
COc1cccc(Oc2cncnc2-c2ccc(OC)cc2O)c1	i	-9%	20µM*	i	?	-3
COC(=O)c1ccn(CSc2cc(Cl)ccc2Cl)n1	i	-21%	13µM*	i	-6%	-7
CCOc1ccc(NC(=O)CCCn2c(=O)c3cccn3c3ccccc32)cc1	nt	nt	nt	nt	nt	-31*
NNc1nc(-c2ccccc2Cl)c2cc(Br)ccc2n1	i	i	16µM*	i	9%	-16
Cc1ccccc1NC(=O)CSc1cccs1	nt	nt	nt	nt	nt	1
COc1ccc(-c2nc(CSCC(=O)NCc3ccccc3Cl)c(C)o2)cc1OC	i	-35%	25µM*	i	nt	-8
COCCN(Cc1cc2ccc(C)cc2[nH]c1=O)C(=O)c1ccc(OC)c(OC)c1	nt	nt	nt	nt	nt	13
Cc1ccc(CNS(=O)(=O)c2ccc3c(c2)CC(C)N3C(=O)C2CCC2)cc1 (stereo not given)	i	-45%	-7%	i	nt	1
COC(=O)CCNC(=O)N1CCc2[nH]cnc2C1c1cc(Cl)ccc1F (stereo not given)	nt	nt	nt	nt	nt	-24
CC(Oc1cccc(Br)c1)C(=O)NNC(=O)c1ccccn1 (stereo not given)	?	-8%	25µM*	i	?	-16
C=CCNc1nc(Nc2ccc(OC)cc2)nc(OC)n1	i	i	20µM*	i	-15%	-1
CCCCn1nc(C(=O)Nc2nc(C)cs2)c2ccccc2c1=O	nt	nt	nt	nt	nt	7
Cc1cccc(NC(=O)c2ccc(COc3ccc(Cl)cc3Cl)o2)n1	i	i	18µM*	?	-5%	1
CCOc1ccccc1COC(=O)c1cccc(-n2cnnn2)c1	i	-26%	18µM*	i	2%	0
COc1ccc(-c2nc(-c3ccc(Br)o3)no2)cc1	i	-76%	19%	i	-6%	-13
CC(=O)Nc1cc(C(F)(F)F)ccc1Oc1cccc(Br)c1	i	-15%[57.5 µM]	11µM*	i	1%	0
CCc1ccc(NC(=O)c2noc(C(C)C)c2[N+](=O)[O-])cc1	i	-13%	11µM*	i	2%	2
O=C(NCc1ccccn1)c1ccccc1Nc1ccccc1	nt	nt	nt	nt	nt	-3
COc1ccc(Nc2nc3cc(-c4ccsc4)sc3c(=O)n2C)cc1OC	i	-19%	?	28µM*	16%	-3
CCOC(=O)CSc1nnc2n(-c3ccccc3)c(=O)c3c4c(sc3n12)COC(C(C)C)C4 (stereo not given)	i	i	?	i	nt	-3

Source: PubChem
